# High-throughput results deposited in PubChem by several laboratories.
# SARS 3CLpro inh = SARS-CoV 3CLpro protease inhibitors, primary screen, biochemical, quenched FRET; AID 1706, 2009; inhibition, % at 6 µM; Replicase polyprotein 1ab (Severe acute respiratory syndrome coronavirus), P0C6X7; recombinant SARS-CoV 3CLpro, quenched FRET peptide cleavage; actives 0.14% (n = 290,000); in the data active means inhibition above about 12%
# BoNT-F LC inh = BoNT/F light chain protease inhibitors, primary screen, biochemical, flow cytometry, MLPCN library; inhibition, % at 10 µM; Botulinum neurotoxin type F light chain protease (Clostridium botulinum); AID 588497, 2011; Multiplex microsphere protease cleavage assay; actives 0.22% (n = 360,000); in the data active means inhibition above about 35%, passing the limit was not always enough; inconclusive means no clear call, values can overlap the other calls; further: plate controls were buffer without enzyme for full effect and enzyme alone for no effect
# BoNT-A LC inh2 = BoNT/A light chain protease inhibitors, primary screen, biochemical, flow cytometry, MLPCN library | inhibition, % at 10 µM | Botulinum neurotoxin type A light chain protease (Clostridium botulinum A str. ATCC 3502) | actives 0.17% (n = 360,000) | AID 588499, 2011 | multiplex microsphere protease substrate cleavage; further: plate controls were buffer without enzyme for full effect and enzyme alone for no effect
# Anthrax LF inh2 = Bacillus anthracis LF protease inhibitors, primary screen, biochemical, multiplex microsphere, MLPCN library | multiplex microsphere protease cleavage assay | inhibition, % at 10 µM | actives 0.12% (n = 360,000) | AID 588501, 2011; further: plate controls were buffer without enzyme for full effect and enzyme alone for no effect
# Target sequence (P15917 whole entry, looked up): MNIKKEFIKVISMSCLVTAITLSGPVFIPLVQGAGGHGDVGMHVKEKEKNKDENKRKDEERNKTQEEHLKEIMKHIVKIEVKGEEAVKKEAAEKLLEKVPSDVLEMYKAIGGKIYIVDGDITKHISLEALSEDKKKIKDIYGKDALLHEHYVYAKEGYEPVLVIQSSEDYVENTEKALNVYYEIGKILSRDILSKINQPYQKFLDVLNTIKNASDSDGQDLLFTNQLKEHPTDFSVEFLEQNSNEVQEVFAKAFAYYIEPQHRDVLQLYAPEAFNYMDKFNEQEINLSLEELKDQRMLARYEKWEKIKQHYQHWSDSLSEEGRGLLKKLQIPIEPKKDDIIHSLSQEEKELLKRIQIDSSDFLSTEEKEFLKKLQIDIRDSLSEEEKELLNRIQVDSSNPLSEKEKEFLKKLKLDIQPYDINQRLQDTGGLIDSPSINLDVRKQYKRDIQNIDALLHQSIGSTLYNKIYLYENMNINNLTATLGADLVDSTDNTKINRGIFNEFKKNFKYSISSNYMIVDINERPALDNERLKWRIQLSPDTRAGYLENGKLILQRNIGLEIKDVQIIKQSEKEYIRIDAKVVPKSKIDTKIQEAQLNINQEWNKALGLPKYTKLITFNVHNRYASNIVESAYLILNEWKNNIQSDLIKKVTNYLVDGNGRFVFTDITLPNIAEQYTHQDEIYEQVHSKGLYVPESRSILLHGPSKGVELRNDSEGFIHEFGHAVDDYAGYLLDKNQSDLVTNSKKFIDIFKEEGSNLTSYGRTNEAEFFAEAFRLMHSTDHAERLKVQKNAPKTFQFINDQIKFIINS
# Autofluor counter = counter-screen for toxin protease inhibitors: compound fluorescence. compound autofluorescence counterscreen, microsphere flow cytometry; active compounds read high. fluorescence intensity (test concentration not listed). actives 3.1% (n = 360,000). AID 624483; in the data active means fluorescence intensity above about 16000; inconclusive means no clear call, values can overlap the other calls
# The depositor's hits bear a star; u = inconclusive; x = not tested or not shown. Only some compounds are listed: those with a hit (about 3.5% of all), similar ones and a draw of the others. Unless noted, no stated cut-off is given here; in the data, active means inhibition above about 30%; inconclusive means no clear call, values can overlap the other calls; inactive means below that.
SMILES,SARS 3CLpro inh,BoNT-F LC inh,BoNT-A LC inh2,Anthrax LF inh2,Autofluor counter
O=C(O)c1cccnc1SC1CC(=O)N(CCc2ccccc2)C1=O (configuration not stated),-3,-3,-2,0,24601*
O=C(CCCn1c(SCC(=O)NCC2CCCO2)nc2ccccc2c1=O)NCc1ccccc1 (configuration not stated),3,3,0,-6,22190*
O=C(OCc1c(Cl)cccc1Cl)c1cccnc1Cl,6,-5,u,-1,24071*
Cc1ccnc(NC(=O)CCC(=O)N(CC(=O)NCC2CCCO2)Cc2ccc(F)cc2)c1 (configuration not stated),0,0,0,0,4127
Cn1c(SCC(=O)Nc2ccc3c(c2)OCO3)nnc1C(F)(F)F,x,9,8,-4,4329
Cc1sc(NC(=O)c2ccco2)c(CN2CCN(c3ccccc3)CC2)c1C,1,-3,0,-5,20298*
O=C(NCC1CCCO1)c1ccc(Br)o1 (configuration not stated),0,0,0,-2,4361
CC(C)C(NC(=O)c1ccc(C(C)(C)C)cc1)C(=O)NCCc1ccccn1 (configuration not stated),4,0,0,-2,4470
O=C(NCc1ccco1)c1ccc2c(c1)N(Cc1ccccc1)C(=O)CS2,-1,-9,-6,-2,25027*
Cc1cccc2c1OCC/C2=N\NC(=O)COc1ccccc1Cl,2,0,1,1,22273*
COc1cc(C(=O)NS(=O)(=O)c2ccccc2C)ccc1Cc1cn(C)c2ccc(NC(=O)OC3CCCC3)cc12,15*,x,x,x,x
O=C(CN1CCCCCCC1)N/N=C/c1ccccc1F,4,-1,0,2,2511
CS(=O)(=O)N(CC(=O)Nc1cc(Cl)ccc1Cl)c1ccccc1,4,-4,-2,-2,24006*
COc1ccc(-c2csc(N(CC3CCCO3)C(=O)c3cccs3)n2)cc1 (configuration not stated),-1,-4,u,-2,22735*
CCCc1nc2c(C)cc(Br)cn2c1Cc1ccc(C)cc1,x,-11,3,-8,6746
CC(C)(C)c1ccc(N2C(=O)CC(C/C=C/c3ccccc3)C2=O)cc1 (configuration not stated),2,-3,-1,-4,5754
CCOC(=O)C1(C)CCCN1C(=O)c1ccc(C(=O)OC)cc1 (configuration not stated),x,3,0,-2,3986
COc1ccc2c(c1)CC/C(=C\Nc1ccc3c(c1)OCO3)C2=O,-2,-12,-2,-8,8246
O=C(CC12CC3CC(CC(C3)C1)C2)NCc1ccccc1,-2,31,1,15,3653
Cc1oc(-c2ccccc2F)nc1CN1CCC(C(=O)NCc2cccs2)CC1,-3,0,1,-2,21985*
CC(=O)N1CCN(C(=O)c2cccc(S(=O)(=O)N3CCN(c4ccc(F)cc4)CC3)c2)CC1,x,0,0,-4,6549
CC(=O)Nc1ccc(S(=O)(=O)N2CCN(C(=O)c3cccnc3)CC2)cc1,0,-4,-1,-3,23558*
Cc1ccc(/C=C2/SC(=S)N(c3ccc(S(=O)(=O)Nc4nccs4)cc3)C2=O)cc1,4,u,4,4,2972
COC(=O)c1ccc2ccn(CC(=O)NC(C)C)c2c1,1,-1,0,1,10398
COc1cc(NC(=O)C(F)(F)F)cc(OC)c1,2,-5,-1,-3,16433*
SMILES,SARS 3CLpro inh,BoNT-F LC inh,BoNT-A LC inh2,Anthrax LF inh2,Autofluor counter
COc1ccc(C)cc1S(=O)(=O)N1CCC2(CC1)OCCN2S(=O)(=O)c1cccs1,x,10,1,1,4086
CCOC(=O)C1CCN(Cc2cn[nH]c2-c2ccccc2)CC1,-1,-2,-1,3,20102*
CC(=O)Oc1ccc(Cn2cnc3cc4ccccc4cc32)cc1,-3,5,-1,-8,4565
O=C(c1ccc2oc(CCCc3ccccc3)nc2c1)N1CCCC(CCCO)C1 (configuration not stated),0,2,0,-1,6054
CCOC(=O)c1ccc(N2CCN(c3cc(C)ccc3C)CC2)c(N)c1,-6,-36,3,-17,3497
C=C(C)C1CC=C(C)/C(=N/NC(=O)COc2ccccc2Cl)C1 (configuration not stated),7,-4,-2,-2,2943
Cc1ccccc1S(=O)(=O)N(C)C[C@@H]1OCc2cnnn2CCCC(=O)N([C@H](C)CO)C[C@@H]1C,x,-2,0,5,2976
Cc1cc(NS(=O)(=O)c2ccc(NC(=O)c3ccco3)cc2)nc(C)n1,5,-9,-4,-1,21969*
Cn1c(SCC(=O)Nc2nccs2)nnc1-c1ccc(S(=O)(=O)N2CCCC2)cc1,-2,6,4,0,19176*
O=C(c1cc(Cl)cc(Cl)c1)N1CCC2CC1c1cc(N3CCCCC3)ccc12 (configuration not stated),x,26,-9,0,24126*
N=c1n(Cc2ccccc2)c2ccccc2n1CC(O)c1ccco1 (configuration not stated),-4,x,x,x,x
CC1CCN(C(=O)c2cc3nc(-c4ccccc4)cc(-c4ccccc4)n3n2)CC1,-7,-2,-2,0,20793*
O=[N+]([O-])c1ccc(N=Cc2ccc(Br)c([N+](=O)[O-])c2)cc1,0,-7,0,1,2619
CCc1noc(C)c1C(=O)OCC(=O)N(CCOC)c1c(N)n(Cc2ccccc2)c(=O)[nH]c1=O,x,u,1,-2,u
Cc1ccc(C(C)NC(=O)c2cccnc2)cc1 (configuration not stated),x,4,0,5,5225
CCCS(=O)(=O)NC(=O)C1(C)CCN(C(=O)c2c(F)ccc(C)c2F)C1 (configuration not stated),x,-11,-1,-2,4311
COc1ccccc1NS(=O)(=O)c1cc(C(=O)N2CC(C)CC(C)C2)ccc1C (configuration not stated),0,2,u,0,22186*
COc1ccc(C2CC(=O)CC(=O)C2n2cncn2)cc1 (configuration not stated),0,3,1,-2,21795*
O=C(COC(=O)CCN1C(=O)/C(=C\C=C\c2ccccc2)SC1=S)Nc1ccc(Br)cc1,-1,14,41*,27,4781
COc1cc(OC)c(OC)cc1CN(C)CCc1ccccn1,3,-11,0,-3,4706
Cc1ccc(NC(=O)C(Cc2ccccc2)NC(=O)c2ccco2)cc1 (configuration not stated),1,-1,u,-1,23460*
CN1CCN(c2ccc([N+](=O)[O-])c(N/N=C3\CN4CCC3CC4)c2)CC1,-2,-4,-1,-2,20912*
O=C(Nc1ccccc1C(F)(F)F)c1cccnc1,0,-2,-1,-4,3951
CC(=O)n1cc(C2C(=O)CC(C)(C)CC2=O)c2ccccc21,-7,6,3,-2,21921*
Cc1cc(=O)[nH]c(SCCOc2ccc3c(c2)CCC3)n1,4,5,0,0,9691
Brc1ccc2c(c1)C(c1ccc(N3CCOCC3)cc1)=NNC(c1cccs1)=N2,-1,-1,3,-8,19294*
O=C(Nc1cccc(-c2cscn2)c1)C1CCN(Cc2ccccn2)CC1,-1,6,0,0,6042
COc1ccc(-[n+]2c(C)cc(/C=C3\Sc4ccccc4N3C)cc2C)cc1,-3,-40,68*,20,4610
